The list shows a part of the results. Results filed as inconclusive are left out. Calls of active or inactive are those of the source. The call rests on the fitted dose curve; in most records, active means well fitted inhibition curve with a large enough effect; inconclusive means small, poorly fitted or top-dose-only effect, or another doubt; inactive means no such curve, though single readings can be large or run the other way.
target: Peripheral myelin protein 22 (Rattus norvegicus) (UniProt P25094); assay: Cell-based HiBiT reporter assay to measure PMP22 protein expression in S16 Pmp22-HiBiT cells - Confirmatory screen; settings: S16 Schwann cells Pmp22-HiBiT, luminescence, 48 h; series mostly up to 27.9 µM; activity change, negative = inhibition: at the top concentration
Sequence (P25094 whole entry, looked up): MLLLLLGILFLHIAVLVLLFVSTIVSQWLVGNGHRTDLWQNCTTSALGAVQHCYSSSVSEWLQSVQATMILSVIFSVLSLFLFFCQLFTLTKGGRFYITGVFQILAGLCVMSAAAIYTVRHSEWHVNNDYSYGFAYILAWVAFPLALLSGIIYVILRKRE
Description: Assay Provider: Jim Inglese Ph.D. National Center for Advancing Translational Science, National Institutes of Health, Rockville, MD CMT is a heterogeneous group of neurological disorders that affect approximately 1 in 2,500 people. In particular, the most common form of CMT, CMT1A is genetically linked to the duplication of the PMP22 gene which leads to Schwann cell overexpression, thus manifesting itself as a typical case of dose-sensitive diseases. […] We can further discriminate the effect of all transcriptionally active molecules on PMP22 translation or stability with an assay that incorporates a short NLuc peptide (HiBiT) at the C-terminus of expressed PMP22 (S16(f8) PMP22-HiBiT) allowing alpha complementation and luminescence detection of membrane-associated PMP22 protein. […] Miniaturization of these assays to 1536-well plate format for quantitative high throughput screening (qHTS) yielded rich data sets immediately from the qHTS assay (S16(c9) Pmp22-F2sN), when compared with data from a cell viability assay (Cell TiterGlo) to identify compounds that decreased the output signals through cellular toxicity to streamline the selection process of actives for subsequent characterization using the HiBiT assay (S16(f8) PMP22-HiBiT). […]

Row | SMILES | activity change, negative = inhibition
1 | Cc1ccc(NC(=O)c2nc(S(=O)(=O)Cc3cccc(C)c3)ncc2Cl)cc1 | -14.3% (inactive)
